Data on 31 molecules can be found in PubChem BioAssay (NCATS).

Each structure is given as a SMILES string. Records with an inconclusive call do not appear. Active and inactive are the calls of the source. Unless noted, the call rests on the fitted dose curve; in most records, active means well fitted curve in the direction sought with a large enough effect; inconclusive means small, poorly fitted or top-dose-only effect, or another doubt; inactive means no such curve, though single readings can be large; an effect the other way counts as inactive or inconclusive.

Assay [1] deals with Ubiquitin carboxyl-terminal hydrolase 1 (Homo sapiens) (UniProt O94782). The assay is described as follows: Inhibitors of USP1/UAF1: Pilot qHTS (AID 504865). Further: nearly all actives have a fitted effect of over 35% in size. Further: potency means the concentration at half of the fitted maximal effect. In a few lines:
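USP1/UAF1 complex (1nM) preincubated with compound 15 min at room temperature, then Ub-Rho substrate (150nM final) added. Fluorescence read kinetically at 480/540 nm, 6 reads every 60 seconds. Buffer: 50mM HEPES pH 7.8, 0.5mM EDTA, 0.1 mg/ml BSA, 1mM TCEP, 0.01% Tween-20.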
Background: qHTS replaces the single test concentration by a dilution series.

Assay [2] in a line: S16 Schwann cell viability assay (CellTiter-Glo assay) (AID 624031). Further: nearly all actives have a fitted effect of over 70% in size. In a few lines: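 Native S16 Schwann cells (rat), serum-containing medium, overnight attachment then 24 h drug exposure at 37 °C/5% CO2. CellTiter-Glo ATP signal; normalized to cell-free and vehicle wells.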
On the technique in general: ATP-based viability assays read luminescence as a measure of living cells.

A short description of assay [3]: S16 Schwann cell PMP22 intronic element firefly luciferase assay (AID 624032). Further: nearly all actives have a fitted effect of over 30% in size. Further: potency means the concentration at half of the fitted maximal effect. Put shortly: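 Rat S16 Schwann cells stably carrying a PMP22 intronic element-driven Fluc reporter were seeded overnight, then exposed to compounds for 24 h at 37 °C. Luminescence was normalized to PTC124 (positive control) and DMSO (0% activity).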
The nature of assay [4]: S16 Schwann cell PMP22 intronic element beta-lactamase assay (AID 624044; calls by dose curve; further: nearly all actives have a fitted effect of over 15% in size; further: potency means the concentration at half of the fitted maximal effect). The following applies: S16 rat Schwann cells, PMP22 element beta-lactamase FRET, 24 h; ratio activity, negative = inhibition: at 38.3 µM (top of the series). Put shortly: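 Beta-lactamase reporter under a PMP22 intronic regulatory element in stable S16 rat Schwann cells; 24 h compound exposure. 460 nm blue signal normalized between DMSO (0%) and potassium clavulanate, with 535 nm FRET tracking viability; curves classed by r2 and response.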

The next assay relates to DFO2036. The assay is described as follows: qHTS profiling for inhibitors of Plasmodium falciparum proliferation (AID 504749). Further: nearly all actives have a fitted effect of over 60% in size. Further: potency means the concentration at half of the fitted maximal effect. Conditions: P. falciparum in erythrocytes, SYBR Green DNA, 72 h; series mostly up to 28.7 µM. In a few lines: (§1)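 Quantitative HTS: compounds pinned into medium, infected erythrocytes added (0.3% parasitemia, 2.5% hematocrit), 72 h culture at 37 C under 5% CO2. Saponin/Triton lysis with SYBR Green I, overnight RT, then fluorescence read.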

The next assay relates to W2. Described as above. The following applies: P. falciparum in erythrocytes, SYBR Green DNA, 72 h; series mostly up to 28.7 µM. Put shortly:
as §1

Assay [5] deals with Tyrosyl-DNA phosphodiesterase 1 (Homo sapiens) (UniProt Q9NUW8). The assay is described as follows: Confirmation Assay for Inhibitors of Tyrosyl-DNA Phosphodiesterase (TDP1) (AID 489007). Further: potency means the concentration at half of the fitted maximal effect; nearly all actives have a fitted effect of over 40% in size. Conditions: recombinant human TDP1 enzymatic activity, dose-response. In a few lines: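 AlphaScreen assay of tyrosine-FITC cleavage from a biotinylated DNA substrate (15 nM) by E. coli-expressed human Tdp1 (1 nM). Sequence: compound preincubation 15 min, reaction 5 min, bead detection 10 min, all at room temperature. No-enzyme wells give maximum signal.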
Chain of Tyrosyl-DNA phosphodiesterase 1 (Homo sapiens) (Q9NUW8 whole entry, looked up): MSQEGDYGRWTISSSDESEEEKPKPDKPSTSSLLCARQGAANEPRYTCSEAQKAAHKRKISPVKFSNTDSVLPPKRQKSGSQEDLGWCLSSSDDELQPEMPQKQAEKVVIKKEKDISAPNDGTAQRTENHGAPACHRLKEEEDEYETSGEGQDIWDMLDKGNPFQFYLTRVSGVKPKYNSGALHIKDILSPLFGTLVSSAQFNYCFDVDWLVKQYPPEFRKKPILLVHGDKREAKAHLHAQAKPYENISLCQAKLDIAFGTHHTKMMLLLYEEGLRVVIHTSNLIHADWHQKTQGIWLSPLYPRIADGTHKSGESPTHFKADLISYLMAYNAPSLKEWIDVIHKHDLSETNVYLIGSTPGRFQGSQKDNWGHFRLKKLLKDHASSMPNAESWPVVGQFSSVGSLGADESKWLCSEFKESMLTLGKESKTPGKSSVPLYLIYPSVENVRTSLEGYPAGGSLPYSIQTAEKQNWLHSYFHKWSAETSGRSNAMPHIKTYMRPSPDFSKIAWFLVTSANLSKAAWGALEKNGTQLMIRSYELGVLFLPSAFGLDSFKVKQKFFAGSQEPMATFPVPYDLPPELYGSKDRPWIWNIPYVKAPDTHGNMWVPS

Assay [6] can be described thus: Confirmation and Secondary Assay for Modulators of Hemoglobin Beta Chain Splicing at IVS2 705 locus (AID 930).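 Further: HeLa cells stably expressing the EGFP-705 splicing reporter; GFP fluorescence per well restored by corrected splicing of the IVS2-705 intron in EGFP.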 Put shortly: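 Stable HeLa line with EGFP disrupted by mutant beta-globin intron 2 (705). Overnight attachment, then 2 days of compound at 37C, 5% CO2. Signal: peak GFP intensity summed over objects 5-250 µm.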
The target in assay [7] is Cytochrome P450 3A4 (Homo sapiens) (UniProt P08684). The assay is described as follows: qHTS Assay for Inhibitors and Substrates of Cytochrome P450 3A4 (AID 884). Further: nearly all actives have a fitted effect of over 50% in size. In a few lines: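 Luminescent readout of luciferin produced by CYP3A4 (20 nM) dealkylation of Luciferin-PPXE, 25 uM (its KM). NADPH-driven reaction ran 60 min at RT after 10 min compound preincubation; data scaled to 57 uM ketoconazole as 100% inhibition.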
Chain of Cytochrome P450 3A4 (Homo sapiens) (P08684 whole entry, looked up): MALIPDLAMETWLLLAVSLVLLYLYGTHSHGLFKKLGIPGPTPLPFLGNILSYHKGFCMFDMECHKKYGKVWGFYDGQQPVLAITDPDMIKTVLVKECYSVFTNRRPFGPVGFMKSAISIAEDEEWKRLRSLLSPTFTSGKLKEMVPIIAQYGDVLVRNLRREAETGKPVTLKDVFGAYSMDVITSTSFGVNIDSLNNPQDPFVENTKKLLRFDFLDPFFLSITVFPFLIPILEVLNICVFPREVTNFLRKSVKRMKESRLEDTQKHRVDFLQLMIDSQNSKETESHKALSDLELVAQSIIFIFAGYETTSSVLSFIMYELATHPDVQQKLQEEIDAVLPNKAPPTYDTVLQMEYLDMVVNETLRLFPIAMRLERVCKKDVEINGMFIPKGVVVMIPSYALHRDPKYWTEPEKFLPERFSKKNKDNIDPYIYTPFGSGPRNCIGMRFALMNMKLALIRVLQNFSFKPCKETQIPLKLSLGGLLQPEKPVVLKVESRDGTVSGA

Chain of Ubiquitin carboxyl-terminal hydrolase 1 (Homo sapiens) (O94782 whole entry, looked up): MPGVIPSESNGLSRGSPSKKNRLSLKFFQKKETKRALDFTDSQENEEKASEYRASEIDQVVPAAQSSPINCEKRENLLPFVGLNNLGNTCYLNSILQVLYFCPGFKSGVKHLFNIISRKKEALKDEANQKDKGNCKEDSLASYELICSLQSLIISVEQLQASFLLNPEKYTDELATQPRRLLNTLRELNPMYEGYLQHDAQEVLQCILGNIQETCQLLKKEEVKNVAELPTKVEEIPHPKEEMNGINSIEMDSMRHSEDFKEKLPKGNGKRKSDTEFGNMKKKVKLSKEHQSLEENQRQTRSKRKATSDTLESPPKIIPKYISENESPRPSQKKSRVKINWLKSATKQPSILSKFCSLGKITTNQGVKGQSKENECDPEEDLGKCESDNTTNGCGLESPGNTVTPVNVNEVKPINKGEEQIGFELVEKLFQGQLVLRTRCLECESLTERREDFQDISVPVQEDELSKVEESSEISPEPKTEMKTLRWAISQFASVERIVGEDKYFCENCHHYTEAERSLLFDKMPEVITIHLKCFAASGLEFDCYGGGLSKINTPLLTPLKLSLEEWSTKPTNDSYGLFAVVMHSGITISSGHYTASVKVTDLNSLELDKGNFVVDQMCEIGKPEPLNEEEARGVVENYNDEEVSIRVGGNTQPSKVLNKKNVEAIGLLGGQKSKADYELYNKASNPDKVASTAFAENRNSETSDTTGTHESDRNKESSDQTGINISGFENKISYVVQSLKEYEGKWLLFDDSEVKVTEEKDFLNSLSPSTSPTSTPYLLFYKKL

`CCCCC/C(C=O)=C/c1ccccc1`: the Potency entry (in assay [1]; in assay [2]; in assay [3]; in assay [4]; in the assay on DFO2036; with W2) was “inactive” throughout.
For the molecule `O=C(O)c1ccc(/C=C/c2nc3sc4c(c3c(=O)[nH]2)CCC4)cc1`, in assay [5], the Potency was 112 µM (active).
`COc1ccc(S(=O)(=O)N2Cc3ccccc3CC2C(=O)O)cc1` (configuration not stated): in [5], the Potency is 12.6 µM (active).
For `CNC1C(O)C(OC2C(N)CC(N)C(OC3OC(CN)=CCC3N)C2O)OCC1(C)O` (configuration not stated), the Potency result (in [1]; in assay [2]; in [3]; in the assay on DFO2036; with W2) was “inactive” each time.
In the case of `Cc1cn([C@H]2CC(F)[C@@H](CO)O2)c(=O)[nH]c1=O` (some centres not stated), the Potency result (in assay [1]; in [2]; in assay [3]; in assay [4]; in the assay on DFO2036; in the assay with W2) was “inactive” in each case.
Take `COc1ccc2cc(C(=O)Nc3ccccc3)sc(=O)c2c1OC`: the Potency in assay [5] is 56.2 µM (active).
Regarding `Nc1ccc(Nc2ccccc2)c(S(=O)(=O)O)c1`, the Potency in [5] was 7.94 µM (active).
As for `CC12C=CC(=O)C=C1[C@@H](F)CC1C2C(O)CC2(C)C1CC[C@]2(O)C(=O)CO` (some centres not stated), the Potency result (in [1]; in [2]; in [3]; with DFO2036; in the assay with W2) was “inactive” throughout.
Consider `C[C@]12CC[C@@H]3c4ccc(O)cc4CC[C@H]3[C@@H]1C[C@H](O)C2O` (some centres not stated), for which the Potency entry (in assay [1]; in assay [2]; in [3]; in assay [4]; with DFO2036; in the assay on W2) was “inactive” throughout.
In the case of `CC[C@@H](C)C(N)C(=O)O` (some centres not stated), the Potency entry (in assay [1]; in assay [2]; in assay [3]; in the assay with DFO2036; with W2) was “inactive” throughout.
In the case of `O=C(O)c1ccc(-c2ccc(/C=C3\NC(=O)N(Cc4ccc(Cl)cc4)C3=O)o2)cc1`, the Potency in [5] was 14.1 µM (active).
Turning to `COC(c1ccccc1)(c1ccccc1)C(Oc1nc(C)cc(C)n1)C(=O)O` (configuration not stated), the Potency result (in [1]; in [2]; in assay [3]; in assay [4]; with DFO2036; in the assay on W2) was “inactive” each time.
`CC(=O)OCC1=C(C(=O)O)N2C(=O)C(NC(=O)CSc3ccncc3)[C@@H]2SC1` (some centres not stated): the Potency entry in [6] and in assay [1] was “inactive” in each case. For the same molecule, the Potency in assay [5] is 14.1 µM (active).
For the molecule `O=C(O)CCCN1C(=O)/C(=C\c2ccco2)SC1=S`, the Potency in assay [5] is 2.82 µM (active).
The same measure, in the same setting: under `O=C(O)c1cccc(-n2cccc2/C=C2\SC(=O)N(Cc3ccccc3F)C2=O)c1` stands 11.2 µM (active).
Same read-out and setting: under `O=C(CSc1nc(NS(=O)(=O)c2ccccc2)cc(=O)[nH]1)Nc1ccc(Cl)cc1` stands 22.4 µM (active).
In the case of `OCC1O[C@@H](O[C@@H]2C(CO)OC(O)C(O)C2O)C(O)C(O)C1O` (some centres not stated), the Potency result (in assay [1]; in [2]; in assay [3]; in [4]; with DFO2036; in the assay on W2) was “inactive” in each case.
Consider `CC(C)C[C@@H](NC(=O)[C@@H](Cc1ccccc1)NC(=O)c1cnccn1)B(O)O`, for which the Potency entry in assay [1] and in assay [2] was “inactive” in each case. Further, the Potency in assay [3] was 0.0051 µM (active); in assay [4], 0.0224 µM (active); in the assay on DFO2036, 0.112 µM (active); in the assay on W2 it was 0.0601 µM (active).
On to `Cn1c(-n2cccc2)c(-c2c(-c3ccccc3)[nH]c3c2c(=O)[nH]c(=O)n3C)c(=O)[nH]c1=O`, for which the Potency in [5] was 100 µM (active).
In the case of `CO/N=C(/C(=O)N[C@H]1C(=O)N2C(C(=O)O)=C(COC(C)=O)CSC12)c1csc(N)n1` (some centres not stated), the Potency result in [7] and in assay [6] was “inactive” throughout. Moreover, the Potency in assay [5] was 8.91 µM (active); in assay [1], 39.8 µM (active).
For `Cc1ccc(S(=O)(=O)N(CC(=O)O)Cc2ccco2)cc1`, the Potency in assay [5] is 20 µM (active).
Same read-out and setting: under `O=C(O)c1cccc(-n2cccc2/C=C2/NC(=O)N(Cc3ccccc3F)C2=O)c1` stands 8.91 µM (active).
Same read-out and setting: under `Cc1cc(C=O)c(C)n1-c1ccc(Cl)c(C(=O)O)c1` stands 1.12 µM (active).
On to `C[C@@H]1C(SC2Cn3cnc[n+]3C2)=C(C(=O)[O-])N2C(=O)[C@H]([C@@H](C)O)[C@@H]12` (some centres not stated), for which the Potency entry (in assay [1]; in assay [2]; in [3]; with DFO2036; in the assay on W2) was “inactive” each time.
In the case of `O=C1CC[C@H](C(=O)N[C@@H]2C[C@H]2c2ccccc2)N1`, the Potency entry (in [1]; in assay [2]; in [3]; in assay [4]; in the assay on DFO2036; in the assay with W2) was “inactive” each time.
For `O=c1[nH]c(=O)n(C2C[C@H](O)[C@@H](CO)O2)cc1C(F)(F)F` (some centres not stated), the Potency entry (in assay [1]; in assay [2]; in the assay with DFO2036; with W2) was “inactive” in each case. In assay [3], the Potency is 0.51 µM (active).
For the molecule `CNC(=O)C(N)CSC(C)C1=C(C)c2cc3[n-]c(cc4nc(cc5[n-]c(cc1n2)c(C)c5CCC(=O)O)C(CCC(=O)O)=C4C)c(C)c3C(C)SCC(N)C(=O)NC.[Fe+2]` (configuration not stated), the Potency entry (in assay [1]; in [2]; in assay [3]; in assay [4]; in the assay with DFO2036; in the assay with W2) was “inactive” throughout.
In the case of `CC1OC(OCC2OC(Oc3c(-c4ccc(OCCO)c(OCCO)c4)oc4cc(OCCO)cc(O)c4c3=O)C(O)C(O)C2O)[C@@H](O)C(O)C1O` (some centres not stated), the Potency entry in [7], in assay [6], in assay [1], in assay [2], in assay [3] and in [4] was “inactive” each time. Besides, the Potency result in the assay on DFO2036 and in the assay with W2 was “inactive” in each case.
For the molecule `CCCCCCCCCCCC(=O)OCC(O)C1OCC(O)C1O` (configuration not stated), the Potency result (in assay [2]; in assay [3]; in the assay on DFO2036; with W2) was “inactive” each time.
`CC(=O)NC1[C@H](O)C[C@@](O)(C(=O)O)O[C@H]1[C@H](O)[C@H](O)CO` (some centres not stated): the Potency result (in assay [1]; in assay [2]; in [3]; in assay [4]; with DFO2036; with W2) was “inactive” each time.
For the molecule `CCN1CCN(C(=O)NC(C(=O)NC2C(=O)N3C(C(=O)O)=C(CSc4nnnn4C)CSC23)c2ccc(O)cc2)C(=O)C1=O` (configuration not stated), the Potency result (in [7]; in [6]; in [1]; in assay [2]; in assay [3]; in the assay on DFO2036) was “inactive” throughout. The Potency result in the assay with W2 was “inactive”.
